Potency data for 49 molecules are collected here from PubChem BioAssay (Tox21).

Several values for one entry are separate records, joined by “and”; a condition that tells them apart may be missing. Identical values can stand only once. Results filed as inconclusive are left out. A structure can be active in one record and inactive in another. Activity calls are given as the source filed them. Unless noted, the call rests on the fitted dose curve; in most records, active means well fitted curve in the direction sought with a large enough effect in the repeat runs; inconclusive means weak or mixed curves; inactive means no such curve, though single readings can be large; an effect the other way counts as inactive or inconclusive.

Assay [1] in a line: qHTS assay to identify small molecule antagonists of the estrogen related receptor (ERR) signaling pathway from Tox21 library - cell viability counter screen (AID 1224834). Further: nearly all actives have a fitted effect of over 30% in size. Further: potency means the concentration at half of the fitted maximal effect. The method, boiled down:
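ERR cells, 2,000/well; 6 h settle at 37 C/5% CO2; pin-tool compound transfer in DMSO; 17.5 h at 37 C; CellTiter-Fluor, 30 min; fluorescence intensity.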
On the technique in general: qHTS replaces the single test concentration by a dilution series.

The target in assay [2] is Luciferin 4-monooxygenase (Photinus pyralis) (UniProt P08659). Description: qHTS assay to identify small molecule inhibitors of firefly luciferase (AID 1224835). Further: nearly all actives have a fitted effect of over 25% in size. Further: potency means the concentration at half of the fitted maximal effect. The method, boiled down:
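Quantitative HTS format; KM concentrations of both substrates. Purified P. pyralis FLuc activity quantified from luminescence images.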

The nature of assay [3]: qHTS assay to identify small molecule antagonists of the constitutive androstane receptor (CAR) signaling pathway - cell viability counter screen (AID 1224837). Further: series mostly up to about 92 µM; nearly all actives have a fitted effect of over 45% in size. The method, boiled down: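 Viability was measured with CellTiter-Fluor in a HepG2 line carrying stably transfected hCAR and a CYP2B6-2.2kb construct. Cells were exposed for 23 hr at 37 C to 15 compound concentrations with 50 nM CITCO as agonist.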

The target of assay [4] is Nuclear receptor subfamily 1 group I member 3 (Homo sapiens) (UniProt Q14994). In words: qHTS assay to identify small molecule antagonists of the constitutive androstane receptor (CAR) signaling pathway (AID 1224838).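 Further: HepG2 cells stably expressing hCAR with CYP2B6 luciferase reporter stimulated by CITCO; nearly all actives have a fitted effect of over 40% in size.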 Further: potency means the concentration at half of the fitted maximal effect. In outline:
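Antagonist mode used CITCO at a final 50 nM to activate CAR in human hepatoma HepG2 cells carrying stable hCAR and a 2.2 kb CYP2B6 promoter-luciferase construct. Compounds were tested at 15 concentrations over 24 h, with luminescence as the end point.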

The target is the same in assay [5]. In words: qHTS assay to identify small molecule agonists of the constitutive androstane receptor (CAR) signaling pathway (AID 1224839). Further: nearly all actives have a fitted effect of over 15% in size. Further: potency means the concentration at half of the fitted maximal effect. The method, boiled down: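 Stable hCAR/CYP2B6-2.2kb HepG2 line in DMEM with 10% FBS; compounds (15 concentrations) and 0.75 uM PK11195 final, 24 h at 37 C/5% CO2, then ONE-Glo luminescence after 30 min.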
Assay [6] is described as follows: qHTS assay to identify small molecule antagonists of the estrogen related receptor signaling pathway with the pleiotropic PPARgamma coactivator (PGC) from Tox21 10K library - cell viability counter screen (AID 1224840; active means well fitted cell-killing curve with a large enough effect in the repeat runs, not every such curve was filed as active; further: nearly all actives have a fitted effect of over 40% in size; further: potency means the concentration at half of the fitted maximal effect). In outline: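 Multiplexed viability counter screen in the PGC/ERR cell line: cells treated with DMSO-dissolved compounds for 17.5 hours at 37 C, then viability measured as CellTiter-Fluor fluorescence.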

A short description of assay [7]: qHTS assay to identify small molecule agonists of the constitutive androstane receptor (CAR) signaling pathway - cell viability counter screen (AID 1224836). Further: series mostly up to about 92 µM; nearly all actives have a fitted effect of over 45% in size. In outline: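 Fluorescence from CellTiter-Fluor indicates live cells after 23 h exposure. The human hepatoma line expresses hCAR and a CYP2B6-2.2kb reporter. Incubation medium contains 0.75 uM PK11195 (final).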

The nature of assay [8]: qHTS assay to identify small molecule antagonists of the estrogen related receptor signaling pathway with the pleiotropic PPARgamma coactivator (PGC) from Tox21 10K library (AID 1224841; call rule not given here; further: actives are mostly falling curves and most rising ones were filed inactive; nearly all actives have a fitted effect of over 50% in size; further: potency means the concentration at half of the fitted maximal effect). The method, boiled down:
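Steps: plate 2,000 PGC/ERR cells per well; incubate 6 h at 37 C with 5% CO2; transfer compounds from DMSO stocks by pin tool; incubate 18 h at 37 C; add One-Glo; measure luminescence 30 min later.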

Assay [9] can be described thus: qHTS assay to identify small molecule agonists of the estrogen related receptor signaling pathway with the pleiotropic PPARgamma coactivator (PGC) from Tox21 10K library (AID 1224842). Further: nearly all actives have a fitted effect of over 15% in size. Further: potency means the concentration at half of the fitted maximal effect. The method, boiled down:
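PGC/ERR reporter cells (NTP line) were seeded 2,000 per well, rested 6 h at 37 C/5% CO2, then pin-dosed with compounds in DMSO for 18 h at 37 C; luciferase read by One-Glo luminescence after 30 min at room temperature.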

Nuclear receptor subfamily 1 group I member 3 (Homo sapiens), sequence (Q14994 whole entry, looked up): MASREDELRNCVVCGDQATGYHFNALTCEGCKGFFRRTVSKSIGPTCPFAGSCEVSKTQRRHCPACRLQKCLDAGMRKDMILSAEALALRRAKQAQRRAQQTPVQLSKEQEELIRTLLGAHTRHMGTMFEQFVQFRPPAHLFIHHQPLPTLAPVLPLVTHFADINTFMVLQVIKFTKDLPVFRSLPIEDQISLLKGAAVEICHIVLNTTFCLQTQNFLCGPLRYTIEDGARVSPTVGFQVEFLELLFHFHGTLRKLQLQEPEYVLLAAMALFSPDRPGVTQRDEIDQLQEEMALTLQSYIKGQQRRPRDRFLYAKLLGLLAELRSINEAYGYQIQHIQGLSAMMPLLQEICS
Luciferin 4-monooxygenase (Photinus pyralis), sequence (P08659 whole entry, looked up): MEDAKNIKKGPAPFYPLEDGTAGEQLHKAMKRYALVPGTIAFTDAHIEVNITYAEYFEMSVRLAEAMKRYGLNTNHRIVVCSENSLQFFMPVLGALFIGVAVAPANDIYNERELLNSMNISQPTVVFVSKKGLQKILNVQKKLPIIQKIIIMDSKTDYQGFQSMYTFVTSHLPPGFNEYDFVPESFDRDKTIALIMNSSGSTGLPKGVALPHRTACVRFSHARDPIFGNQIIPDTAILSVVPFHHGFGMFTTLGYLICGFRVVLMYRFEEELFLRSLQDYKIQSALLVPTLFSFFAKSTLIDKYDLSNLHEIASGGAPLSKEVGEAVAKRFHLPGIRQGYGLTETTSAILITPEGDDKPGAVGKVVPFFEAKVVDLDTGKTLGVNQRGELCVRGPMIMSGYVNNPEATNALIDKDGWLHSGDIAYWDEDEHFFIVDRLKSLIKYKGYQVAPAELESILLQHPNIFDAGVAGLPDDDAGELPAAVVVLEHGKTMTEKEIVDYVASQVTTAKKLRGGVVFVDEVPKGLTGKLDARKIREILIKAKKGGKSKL

As to `C=CCC1(C(C)CC)C(=O)NC(=O)NC1=O` (stereo unspecified), the Potency entry in [1], in [2], in assay [3], in assay [4], in assay [5] and in [6] was “inactive” throughout.

With `c1ccc2c(c1)CCNC2`, the Potency result in assay [1], in assay [2], in [7], in assay [4], in assay [6] and in assay [8] was “inactive” throughout. The Potency result in [9] was “inactive”.

As for `CCC1(c2cccc(O)c2)CCCCN(C)C1` (stereo unspecified), the Potency result in [1], in assay [2], in [7] and in assay [6] was “inactive” in each case.

In the case of `C(COCC1CO1)OCC1CO1` (stereo unspecified), the Potency result in [1], in assay [2], in assay [7], in assay [4], in assay [6] and in assay [8] was “inactive” in each case. Further, the Potency result in assay [9] was “inactive”.

As for `CCSC(=O)Cl`, the Potency entry in assay [1], in assay [2], in [7], in [4], in assay [6] and in assay [8] was “inactive” each time. In assay [9], the Potency entry was “inactive”.

Regarding `CCOC(=O)NC(C)(C)Cc1ccc(Cl)cc1`, the Potency entry in assay [1], in [2], in assay [7], in [4] and in assay [6] was “inactive” each time.

Turning to `CC(O)CCl` (stereo unspecified), the Potency result in [1], in [2], in assay [3], in assay [4], in assay [5] and in [6] was “inactive” each time.

On to `CCN(CCO)CCn1c(Cc2ccccc2)nc2c1c(=O)n(C)c(=O)n2C`, for which the Potency entry in assay [1], in assay [2], in assay [3], in assay [4], in [5] and in assay [6] was “inactive” in each case. Moreover, the Potency result in assay [8] and in assay [9] was “inactive” throughout.

Consider `CCN(CCO)CCO`, for which the Potency result in [1], in assay [2], in assay [7], in assay [4] and in [6] was “inactive” throughout.

`Cc1cccc2sc3nncn3c12`: the Potency entry in assay [1], in assay [2], in assay [7], in assay [4] and in assay [6] was “inactive” throughout.

Regarding `CCOC(=O)c1ncn2c1CN(C)C(=O)c1c(I)cccc1-2`, the Potency result in assay [1], in assay [2], in assay [7] and in assay [6] was “inactive” in each case.

For `O=P(O)(O)CN(CP(=O)(O)O)CP(=O)(O)O`, the Potency result in assay [1], in [2], in assay [7] and in [6] was “inactive” each time.

Turning to `CCOC(=O)COc1ccc(Cl)cc1Cl`, the Potency result in assay [1], in assay [7], in [4] and in [6] was “inactive” each time. The Potency in assay [2] is 35.6 µM (active).

On to `Clc1nc(Cl)nc(Nc2ccccc2Cl)n1`, for which the Potency entry in assay [1], in assay [7], in assay [3], in assay [4], in [6] and in assay [8] was “inactive” throughout. Besides, the Potency result in [9] was “inactive”.

On to `CCOP(=S)(OCC)SCCl`, for which the Potency entry in assay [1], in assay [2], in [3] and in assay [6] was “inactive” each time.

Take `COc1cc(CCN)cc(OC)c1OC`: the Potency entry in assay [1], in assay [2], in assay [3], in [4] and in [6] was “inactive” each time.

Consider `O=C(Cl)/C=C/C(=O)Cl`, for which the Potency entry in assay [1], in [3], in assay [6] and in assay [9] was “inactive” in each case.

Turning to `CN1COCN(Cc2cnc(Cl)s2)/C1=N\[N+](=O)[O-]`, the Potency result in [1], in [2] and in assay [6] was “inactive” throughout.

Turning to `NC1(c2ccccc2)CCCCC1`, the Potency entry in [2], in assay [5] and in assay [6] was “inactive” in each case.

In the case of `CON(C)C(=O)Nc1ccc(Br)cc1`, the Potency result in assay [2], in assay [3], in assay [4] and in [6] was “inactive” in each case.

For `CC[C@H](N)c1ccccc1`, the Potency result in assay [1], in [2], in [4], in assay [5] and in assay [6] was “inactive” throughout.

Turning to `CNC(=O)Oc1ccccc1C(C)C`, the Potency result in assay [1], in assay [2], in [3], in assay [4], in [6] and in assay [8] was “inactive” in each case. Moreover, in assay [9], the Potency result is “inactive”.

In the case of `O=[N+]([O-])c1cccc(CCl)c1`, the Potency entry in assay [1], in assay [7], in assay [3], in [4] and in assay [6] was “inactive” in each case.

In the case of `BrCC1CO1` (stereo unspecified), the Potency result in [1], in assay [2], in assay [4], in assay [5] and in [6] was “inactive” each time.

Take `N[C@@H]1C[C@H]1c1ccccc1`: the Potency result in assay [1], in [2], in assay [3] and in assay [6] was “inactive” each time.

Take `O=C1C2CC=CCC2C(=O)N1SC(Cl)(Cl)Cl` (stereo unspecified): the Potency entry is “inactive and 53.6 µM (active)” in [1]; 25.1 µM (active) and 31.2 µM (active) in [2]; “inactive and 13.5 µM (active)” in [4]; “inactive and 30.1 µM (active)” in assay [6]; 7.66 µM (active) and 47.8 µM (active) in assay [8]. The Potency result in assay [9] was “inactive”.

Turning to `CC[C@H](O)C(C[C@H](C)N(C)C)(c1ccccc1)c1ccccc1`, the Potency result in assay [2], in assay [7], in [4], in [5] and in assay [6] was “inactive” each time.

Take `Cc1ccc(-c2nc3ccc(C)cn3c2CC(=O)N(C)C)cc1`: the Potency entry in assay [1], in [7], in [3], in assay [4], in assay [6] and in [8] was “inactive” each time. In assay [9], the Potency was 10.6 µM (active).

In the case of `N=C(N)[Se]`, the Potency entry in [1], in assay [2], in assay [4] and in assay [6] was “inactive” in each case.

In the case of `CCC1(c2ccccc2)CCC(=O)NC1=O` (stereo unspecified), the Potency result in assay [1], in assay [2], in [3] and in assay [6] was “inactive” in each case.

As for `CCc1ccc(C2CCNCC2)cc1`, the Potency result in assay [1], in assay [2] and in assay [6] was “inactive” in each case.

On to `CC#Cc1cc(C)nc(Nc2ccccc2)n1`, for which the Potency result in assay [1], in assay [3], in assay [4] and in assay [6] was “inactive” throughout. For the same molecule, the Potency in assay [2] is 39.9 µM (active).

With `CCCC(C)C1(CC)C(=O)N=C(S)NC1=O` (stereo unspecified), the Potency entry in assay [1], in assay [4], in assay [5] and in assay [6] was “inactive” throughout.

As to `CC(Cc1ccccc1)NCCn1cnc2c1c(=O)n(C)c(=O)n2C` (stereo unspecified), the Potency result in assay [2], in [7], in [3], in [6], in assay [8] and in assay [9] was “inactive” in each case.

On to `COC[C@@H](NC(C)=O)C(=O)NCc1ccccc1`, for which the Potency entry in assay [1], in assay [2], in assay [3], in assay [6], in assay [8] and in [9] was “inactive” in each case.

As to `CC(C)(N)Cc1ccc(Cl)cc1`, the Potency entry in [2], in assay [7], in [4], in [5] and in [6] was “inactive” in each case.

`COC1=CC(=O)O[C@@H](/C=C/c2ccccc2)C1`: the Potency entry in assay [1], in [2], in assay [3], in [6] and in [8] was “inactive” throughout.

Turning to `NCC1(CC(=O)O)CCCCC1`, the Potency result in assay [1], in assay [3] and in assay [6] was “inactive” throughout.

Take `C[C@H]1CCCC(=O)CCC/C=C/c2cc(O)cc(O)c2C(=O)O1`: the Potency in assay [1] is 26.3 µM (active) and 17.8 µM (active); in assay [4] it was 20.9 µM (active); in assay [6], 23.4 µM (active). The Potency result in assay [2] is “inactive”.

Take `N#CN=C1SCCN1Cc1ccc(Cl)nc1`: the Potency entry in assay [1], in assay [2], in assay [3], in assay [6], in assay [8] and in assay [9] was “inactive” throughout.

Take `C=CCCC#N`: the Potency entry in assay [1], in [2], in [4], in [5] and in assay [6] was “inactive” each time.

Turning to `Cc1ccc2cc(C)ccc2c1`, the Potency entry in assay [1], in assay [7], in assay [3], in assay [4], in [5] and in assay [6] was “inactive” each time. Moreover, the Potency result in assay [8] and in assay [9] was “inactive” in each case.

Take `C=C(Cl)CSC(=S)N(CC)CC`: the Potency entry in [1], in assay [2], in assay [4] and in assay [6] was “inactive” each time.

Regarding `CCC1(CC)C(=O)C=CNC1=O`, the Potency entry in [1], in assay [2], in assay [3], in assay [6], in [8] and in assay [9] was “inactive” in each case.

With `O=C(O)C(F)(F)C(F)(F)C(F)(F)C(F)(F)C(F)(F)C(F)(F)F`, the Potency result in assay [1], in [3], in assay [4], in [5] and in [6] was “inactive” each time.

In the case of `OP(O)c1ccccc1`, the Potency entry in assay [1], in [2], in assay [4], in assay [6], in assay [8] and in assay [9] was “inactive” throughout.

As for `BrCc1ccc(Br)cc1`, the Potency entry in [2], in assay [7], in [3], in [4], in [5] and in assay [6] was “inactive” throughout.

Regarding `S=C=S`, the Potency entry in [1], in assay [7], in assay [4], in [6], in assay [8] and in [9] was “inactive” each time.

With `Cn1c(N)nc2c3cccnc3ccc21`, the Potency result in assay [4] and in [6] was “inactive” throughout. For the same molecule, the Potency in [5] was 32.7 µM (active).
